TbPYK inhibitor – inhibitors of Trypanosoma brucei pyruvate kinase; Q57TT1; TbPYK enzyme, Kinase-Glo Plus ATP luminescence, 45 min; Potency, µM (doses to about 76.8 µM), for inactives: at the top dose activity, negative = inhibition, usual class: inhibitors; actives 0.12% (n = 410,000); AID 624173; further: potency means the concentration at half of the fitted maximal effect; nearly all actives have a fitted effect of over 50% in size
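Quantitative HTS: titrated library compounds versus trypanosomal pyruvate kinase in TEA buffer (pH 7.2) containing KCl, MgCl2, BSA and Tween-20. Reactions were initiated with ADP, 130 uM final. Kinase-Glo Plus luminescence was read after 45 min at RT.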
LmPK inh – LmPK (Leishmania mexicana) enzyme inhibition; Q27686; purified LmPK, Kinase-Glo ATP luminescence, 1 h; Potency, µM (doses to about 57.5 µM), for the others: at the highest dose activity change, negative = inhibition, most hits filed as inhibitors; actives 0.37% (n = 290,000); further: potency means the concentration at half of the fitted maximal effect
Target sequence (Q27686 whole entry, looked up): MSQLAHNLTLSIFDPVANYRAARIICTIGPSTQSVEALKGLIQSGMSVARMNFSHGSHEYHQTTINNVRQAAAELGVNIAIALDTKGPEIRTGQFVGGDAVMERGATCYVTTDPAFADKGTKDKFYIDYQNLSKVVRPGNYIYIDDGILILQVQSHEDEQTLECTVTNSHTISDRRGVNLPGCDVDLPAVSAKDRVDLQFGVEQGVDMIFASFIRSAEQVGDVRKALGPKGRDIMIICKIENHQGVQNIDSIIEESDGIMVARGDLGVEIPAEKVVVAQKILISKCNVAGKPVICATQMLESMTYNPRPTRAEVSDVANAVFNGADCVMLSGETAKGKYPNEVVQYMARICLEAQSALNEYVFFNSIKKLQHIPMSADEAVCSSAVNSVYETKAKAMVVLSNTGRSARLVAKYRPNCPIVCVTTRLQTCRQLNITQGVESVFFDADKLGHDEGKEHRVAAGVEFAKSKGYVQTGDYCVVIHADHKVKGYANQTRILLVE
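Pyruvate kinase activity monitored as ATP production (luciferase luminescence). Conditions: 0.1 nM enzyme, 0.5 mM PEP, 0.1 mM ADP, 1 h, RT; normalized against uninhibited and no-enzyme wells.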
HCMV inh – human cytomegalovirus inhibition; HFF cells, HCMV-luciferase reporter, 72 h; hits give low values; activity change, negative = inhibition, % at 57.5 µM; actives 4.5% (n = 410,000); AID 1259415; in the data active means activity change below about -60%; inconclusive means no clear call, values can overlap the other calls; inactive means above about -39%
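Cell-based, HFFs, 1000 cells/well, 16 h 37C; cpds in DMSO + HCMV-luc, MOI 1 PFU/cell; 72 h 37C; OneGlo luminescence after 5 min RT; norm. to buffer vs Salinomycin 10uM.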
VACV mCherry inh – vaccinia inhibition (mCherry reporter); Vaccinia virus mCherry reporter infection, fluorescence; Potency, µM (titrated, usually from 36.5 µM), for the others: top-dose activity change, negative = inhibition, most hits filed as inhibitors; actives 0.63% (n = 310,000); AID 720579; calls by dose curve; tested in A549 cells; further: potency means the concentration at half of the fitted maximal effect; nearly all actives have a fitted effect of over 35% in size
Vaccinia Venus – inhibitors of vaccinia virus (Venus reporter) | Vaccinia virus Venus reporter expression, fluorescence | Potency, µM (series often up to 36.5 µM), inactives show top-dose activity change, negative = inhibition, most hits filed as inhibitors | actives 0.46% (n = 330,000) | AID 720580; calls by dose curve; tested in A549 cells; further: potency means the concentration at half of the fitted maximal effect; nearly all actives have a fitted effect of over 30% in size
* marks the source's active call; other numbers are inactive results; i = inactive; ? = inconclusive; . = no result shown; [ ] = remark or other dose. Compounds with a hit are over-represented: about 5% of the library has one in this group of screens. Unless noted, the call rests on the fitted dose curve; in most records, active means well fitted curve in the direction sought with a large enough effect; inconclusive means small, poorly fitted or top-dose-only effect, or another doubt; inactive means no such curve, though single readings can be large; an effect the other way counts as inactive or inconclusive. On the % scale 0 is the no-effect control and ±100 the full control effect.

SMILES	TbPYK inhibitor	LmPK inh	HCMV inh	VACV mCherry inh	Vaccinia Venus
Cn1cnc(S(=O)(=O)N2CCC(C(=O)Nc3ccc(Cl)c(C(F)(F)F)c3)CC2)c1	-3%	.	-76*	-7%	-21%
Cc1ccc(-c2cc(=O)c3cc(F)ccc3[nH]2)cc1	3%	0%	0	i	-17%
O=C(Cn1cc(C(=O)c2ccco2)c2ccccc21)Nc1ccccc1F	2%	2%	-75*	-15%	-8%
CNC[C@H](CC1CCCCC1)NC[C@H](Cc1ccccc1)NCCC12CC3CC(CC(C3)C1)C2	4%	-4%	-105*	?	10µM*
C[C@H](CO)N1C[C@H](C)[C@@H](CN(C)C(=O)Nc2ccc(-c3cccs3)cc2)OCc2cn(nn2)CCCC1=O	.	.	-7	.	.
O=C1Cc2c(-c3ccccc3)cc(-c3cccc(Cl)c3)nc2-c2ccccc2N1	1%	.	21	-6%	-11%
CCCc1nc([N+](=O)[O-])c(S(=O)(=O)c2ccccc2)n1CC(C)C	-4%	3%	-93*	?	?
Cc1cccc(-n2cc[nH]c2=S)c1C	?	-19%	-69*	-14%	-2%
CCCCCCc1nnc(NC(=O)c2ccco2)s1	-3%	-4%	12	.	.
O=C(Nc1nc(-c2ccccc2)cs1)Nc1ccc(F)cc1F	0%	3%	-75*	-27%	-12%
Oc1[nH]c(N=C2N=c3ccccc3=N2)c2ccccc12	3%	-12%	-97*	-20%	-23%
Cc1c(C(=O)Nc2cccc(Cl)c2)oc2ccc(S(=O)(=O)N(C)C3CCCCC3)cc12	-3%	.	?	-19%	-16%
CCN1CCN(Cc2ccc(NC(=O)c3ccc(C)c(NC(=O)c4cncc(-c5cccs5)c4)c3)cc2C(F)(F)F)CC1	-3%	.	.	?	16µM*
COc1ccc(-c2cc3c(=O)n(CC(=O)Nc4ccccc4C(F)(F)F)ccn3n2)cc1OC	4%	.	5	-4%	-1%
COCCn1c(C)cc(C(=O)CSc2nc3ccccc3c(=O)n2Cc2ccco2)c1C	3%	1%	-69*	i	-19%
CC(C)c1cc(C(=O)NC2CCCc3c2cnn3-c2ccccc2F)no1 (stereo not given)	1%	-3%	-88*	-7%[7.34 µM]	8%[7.34 µM]
CCOC(=O)[C@]12Cc3ccccc3[C@H]1N(Cc1ccccc1)C(=O)c1ccccc12	-5%	.	-5	?	?
N#C/C(=C\C1CC=CCC1)c1nc2ccccc2[nH]1 (stereo not given)	-10%	6%	-82*	.	.
CNC(=O)c1ccsc1NC(=O)c1ccc(S(=O)(=O)N2CCCc3ccccc32)cc1	-19%	7%	-62*	?	?
O=S(=O)(CCc1nnc(-c2ccccc2)o1)c1ccc2ccccc2c1	5%	8%	-10	.	2.8µM*
CCN1CCN(c2ccccc2NC(=O)C(C)Oc2ccc(C(C)=O)cc2)CC1 (stereo not given)	-7%	.	14	.	.
CCC(C)(C)NC(=O)C(c1ccc(F)cc1)N(Cc1ccc(OC)cc1)C(=O)c1cnccn1 (stereo not given)	-1%	-7%	-66*	-12%	0%
CCOc1ccc2nc(NC(=O)c3nc(SCc4ccccc4C)ncc3Cl)sc2c1	-2%	.	-11	0%	-4%
CCc1cccc(C)c1NC(=O)Cn1nc(C)c2nn(-c3ccc(Cl)cc3)c(C)c2c1=O	3%	.	-62*	?	-21%
COc1ccc(S(=O)(=O)N2CCC(C(=O)N(C)Cc3ccc(C)o3)CC2)cc1OC	-3%	.	-1	.	.
Cc1cccc(NC(=O)N[C@@H](C)C(=O)O)c1	-6%	-7%	21	.	-7%
CC(C)Cn1cnc2c(c(-c3ccccc3)c(-c3ccccc3)n2Cc2ccco2)c1=N	5%	-1%	-28	?	?
O=C(c1ccco1)N1CCN(C(=O)c2cc(-c3ccncc3)nc3ccc(Br)cc23)CC1	-5%	.	69	.	15%
C[C@H](CO)N1C[C@H](C)[C@H](CN(C)C(=O)Nc2ccc(-c3cccs3)cc2)OCc2cnnn2CCCC1=O	5%	.	-61*	-10%	-17%
COc1ccc(CNCCc2ccccc2F)c(OC)c1C	9%	-3%	36	.	.

High-throughput results from PubChem.
